From PubChem BioAssay (EPA / NIEHS) come the findings set out here.

Calls of active or inactive are those of the source. The calls were made as follows: active = hit-call score of the fitted dose curve at least 0.9, where 1 is the maximum; inactive = score below 0.9.

The AC50 is the concentration giving half of the maximal activity seen.

What all share (settings): mRNA level, 48 h; actives raise or lower the signal
Read-out in one assay: CYP2C8 (gene 1558)
As to the kind of experiment: LTEA_HepaRG_CYP2C8: Life Technologies and Expression Analysis (LTEA) Assay for CYP2C8 using HepaRG (AID 2283483). The essentials:
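HepaRG (human liver line), 48 h chemical exposure, 8-pt half-log series from 100 uM, 0.5% DMSO vehicle. Readout: CYP2C8 transcript by qRT-PCR, housekeeping-normalized. Bidirectional fit vs DMSO baseline.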

Read-out in the next assay: CYP2E1 (gene 1571)
As to the kind of experiment: LTEA_HepaRG_CYP2E1: Life Technologies and Expression Analysis (LTEA) Assay for CYP2E1 using HepaRG (AID 2283485). The essentials:
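Assay uses 48 h exposure of HepaRG hepatic cells, eight concentrations to 100 uM. Expression of CYP2E1 is quantified by TaqMan qRT-PCR with ACTB, GAPDH and POLR2A normalization; curves fitted in both directions relative to vehicle.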

Read-out in the next assay: CYP4A11 (gene 1579)
As to the kind of experiment: LTEA_HepaRG_CYP4A11: Life Technologies and Expression Analysis (LTEA) Assay for CYP4A11 using HepaRG (AID 2283486). The procedure, abridged:
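Differentiated HepaRG cells, serum-free induction medium, exposed 48 h in duplicate to 8-point half-log series from 100 uM in 0.5% DMSO. CYP4A11 mRNA measured by qRT-PCR, normalized to ACTB, GAPDH, POLR2A; bidirectional fit versus DMSO.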

Read-out in assay [1]: DNA damage-inducible transcript 3 (DDIT3), DDIT3 (gene 1649)
As to the kind of experiment: LTEA_HepaRG_DDIT3: Life Technologies and Expression Analysis (LTEA) Assay for DNA damage-inducible transcript 3 (DDIT3) using HepaRG (AID 2283488). The procedure, abridged: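 Eight-point concentration-response (100 uM highest, half-log dilutions) in HepaRG, 48 h, duplicate wells. Endpoint: qRT-PCR mRNA, normalized (ACTB, GAPDH, POLR2A), bidirectional fitting with DMSO as baseline.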

Read-out in assay [2]: Pro-epidermal growth factor (Homo sapiens) (UniProt P01133)
As to the kind of experiment: LTEA_HepaRG_EGF: Life Technologies and Expression Analysis (LTEA) Assay for Epidermal growth factor (EGF) using HepaRG (AID 2283489). The procedure, abridged:
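Differentiated human HepaRG cells, plated 48 h then switched to serum-free induction medium, were exposed for 48 h to test chemicals (8-point half-log series, top 100 uM, 0.5% DMSO). EGF mRNA was quantified by qRT-PCR, normalized to ACTB, GAPDH, POLR2A.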

Read-out in assay [3]: Early growth response protein 1 (EGR1) transcription factor, EGR1 (gene 1958)
As to the kind of experiment: LTEA_HepaRG_EGR1: Life Technologies and Expression Analysis (LTEA) Assay for Early growth response protein 1 (EGR1) transcription factor using HepaRG (AID 2283490). The essentials: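 HepaRG, 48 h exposure, 8-pt half-log series from 100 uM, 0.5% DMSO vehicle; EGR1 transcript by TaqMan qRT-PCR (Fluidigm array), housekeeping-normalized; bidirectional fit relative to DMSO baseline.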

Read-out in assay [4]: Ezrin (EZR), EZR (gene 7430)
As to the kind of experiment: LTEA_HepaRG_EZR: Life Technologies and Expression Analysis (LTEA) Assay for Ezrin (EZR) using HepaRG (AID 2283491). The procedure, abridged:
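Read-out is EZR transcript level by qRT-PCR, normalized to three housekeeping genes and fitted bidirectionally against the DMSO control. Human HepaRG cells received test chemicals for 48 h at eight half-log concentrations up to 100 uM in 0.5% DMSO.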

Read-out in assay [5]: Cytochrome P450 3A7 (Homo sapiens) (UniProt P24462)
As to the kind of experiment: LTEA_HepaRG_CYP3A7: Life Technologies and Expression Analysis (LTEA) Assay for CYP3A7 using HepaRG (AID 2283492). The procedure, abridged: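 HepaRG cells plated 48 h, then dosed in serum-free induction medium for 48 h at 8 concentrations (top 100 uM, half-log steps, 0.5% DMSO). CYP3A7 mRNA by qRT-PCR, normalised to ACTB/GAPDH/POLR2A; bidirectional fit versus DMSO.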

Read-out in a further assay: CYP3A5 (gene 1577)
As to the kind of experiment: LTEA_HepaRG_CYP3A5: Life Technologies and Expression Analysis (LTEA) Assay for CYP3A5 using HepaRG (AID 2283493). The procedure, abridged: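 Readout was CYP3A5 mRNA by qRT-PCR. HepaRG cultures were exposed for 48 h in serum-free induction medium to chemicals at up to 100 uM, and responses were fitted in both directions relative to DMSO vehicle.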

Read-out in assay [6]: Fatty Acid-Binding Protein 1 (FABP1), FABP1 (gene 2168)
As to the kind of experiment: LTEA_HepaRG_FABP1: Life Technologies and Expression Analysis (LTEA) Assay for Fatty Acid-Binding Protein 1 (FABP1) using HepaRG (AID 2283494). The essentials:
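qRT-PCR readout of FABP1 transcript (normalized to three housekeeping genes) after 48 h chemical exposure of HepaRG cells; eight concentrations, half-log steps, max 100 uM, 0.5% DMSO vehicle; gain or loss fitted relative to DMSO baseline.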

Read-out in assay [7]: Cytochrome P450 4A22 (Homo sapiens) (UniProt Q5TCH4)
As to the kind of experiment: LTEA_HepaRG_CYP4A22: Life Technologies and Expression Analysis (LTEA) Assay for Cytochrome P450 4A22 (CYP4A22) using HepaRG (AID 2283495). The procedure, abridged: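 qRT-PCR of CYP4A22 mRNA (Fluidigm TaqMan, normalized to three housekeeping genes) after 48 h chemical exposure of HepaRG cells; 8-point half-log series, top 100 uM, 0.5% DMSO vehicle. Bidirectional curve fitting vs DMSO baseline.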

Read-out in assay [8]: Cytochrome P450 7A1 (Homo sapiens) (UniProt P22680)
As to the kind of experiment: LTEA_HepaRG_CYP7A1: Life Technologies and Expression Analysis (LTEA) Assay for Cytochrome P450 7A1 (CYP7A1) using HepaRG (AID 2283496). The procedure, abridged: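 Using 0.5% DMSO as vehicle and baseline, chemicals were tested in duplicate over an 8-point range from 100 uM on HepaRG cells for 48 h; qRT-PCR signals were normalised to ACTB, GAPDH and POLR2A.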

Read-out in assay [9]: Glutamate-cysteine ligase catalytic (GCLC), GCLC (gene 2729)
As to the kind of experiment: LTEA_HepaRG_GCLC: Life Technologies and Expression Analysis (LTEA) Assay for Glutamate-cysteine ligase catalytic (GCLC) using HepaRG (AID 2283498). The procedure, abridged:
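HepaRG, 48 h exposure, 8-pt half-log series from 100 uM, 0.5% DMSO vehicle; TaqMan qRT-PCR for GCLC mRNA, housekeeping-normalized; bidirectional curve fit vs DMSO baseline.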

Read-out in assay [10]: growth arrest and DNA damage 45 (GADD45G), GADD45G (gene 10912)
As to the kind of experiment: LTEA_HepaRG_GADD45G: Life Technologies and Expression Analysis (LTEA) Assay for growth arrest and DNA damage 45 (GADD45G) using HepaRG (AID 2283499). The essentials:
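Differentiated human HepaRG cells in serum-free induction medium were exposed for 48 h to 8 half-log concentrations up to 100 uM in 0.5% DMSO, in duplicate. GADD45G mRNA was measured by TaqMan qRT-PCR, normalised to ACTB, GAPDH and POLR2A, and fitted bidirectionally against DMSO.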

Read-out in assay [11]: Glutamate-cysteine ligase regulatory (GCLM), GCLM (gene 2730)
As to the kind of experiment: LTEA_HepaRG_GCLM: Life Technologies and Expression Analysis (LTEA) Assay for Glutamate-cysteine ligase regulatory (GCLM) using HepaRG (AID 2283500). The procedure, abridged: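 In this multiplexed HepaRG gene-expression assay, GCLM mRNA change after 48 h treatment (8 concentrations, max 100 uM) was scored against DMSO by bidirectional curve fitting.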

Read-out in assay [12]: Glutathione S-transferase M3 (GSTM3), GSTM3 (gene 2947)
As to the kind of experiment: LTEA_HepaRG_GSTM3: Life Technologies and Expression Analysis (LTEA) Assay for Glutathione S-transferase M3 (GSTM3) using HepaRG (AID 2283501). The procedure, abridged: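 Differentiated HepaRG cells in serum-free induction medium were exposed in duplicate for 48 h to 8 half-log concentrations up to 100 uM in 0.5% DMSO. GSTM3 mRNA was measured by TaqMan qRT-PCR, normalized to ACTB/GAPDH/POLR2A, and fitted bidirectionally versus DMSO.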

Read-out in assay [13]: Cytochrome P450 3A4 (Homo sapiens) (UniProt P08684)
As to the kind of experiment: LTEA_HepaRG_CYP3A4: Life Technologies and Expression Analysis (LTEA) Assay for CYP3A4 using HepaRG (AID 2283487). The essentials:
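HepaRG, 48 h exposure, 8-pt CRC from 100 uM (half-log), 0.5% DMSO, duplicates; serum-free induction medium. Readout: CYP3A4 mRNA, qRT-PCR, ACTB/GAPDH/POLR2A normalization. Bidirectional fit vs DMSO.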

Read-out in the next assay: CYP2C9 (gene 1559)
As to the kind of experiment: LTEA_HepaRG_CYP2C9: Life Technologies and Expression Analysis (LTEA) Assay for CYP2C9 using HepaRG (AID 2283484). The essentials:
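HepaRG, 48 h dosing, 8-pt half-log series, top 100 uM, 0.5% DMSO vehicle. Read-out: CYP2C9 transcript by TaqMan qRT-PCR, housekeeping-normalized (ACTB/GAPDH/POLR2A). Gain or loss fitted vs DMSO baseline.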

Cytochrome P450 3A4 (Homo sapiens), sequence (P08684 whole entry, looked up): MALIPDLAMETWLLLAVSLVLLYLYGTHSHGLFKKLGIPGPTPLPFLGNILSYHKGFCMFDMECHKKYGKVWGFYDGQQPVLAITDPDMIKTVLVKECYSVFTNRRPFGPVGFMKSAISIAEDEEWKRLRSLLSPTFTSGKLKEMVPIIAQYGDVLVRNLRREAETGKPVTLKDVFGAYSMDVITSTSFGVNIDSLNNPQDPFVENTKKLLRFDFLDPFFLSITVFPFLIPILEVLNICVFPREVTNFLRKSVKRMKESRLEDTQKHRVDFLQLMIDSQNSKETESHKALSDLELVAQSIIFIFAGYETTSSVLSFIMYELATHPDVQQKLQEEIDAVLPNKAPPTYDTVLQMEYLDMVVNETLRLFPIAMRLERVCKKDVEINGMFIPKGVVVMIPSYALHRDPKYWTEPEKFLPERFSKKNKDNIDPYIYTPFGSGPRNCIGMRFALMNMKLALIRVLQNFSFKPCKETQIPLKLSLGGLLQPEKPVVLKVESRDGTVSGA
Cytochrome P450 3A7 (Homo sapiens), sequence (P24462 whole entry, looked up): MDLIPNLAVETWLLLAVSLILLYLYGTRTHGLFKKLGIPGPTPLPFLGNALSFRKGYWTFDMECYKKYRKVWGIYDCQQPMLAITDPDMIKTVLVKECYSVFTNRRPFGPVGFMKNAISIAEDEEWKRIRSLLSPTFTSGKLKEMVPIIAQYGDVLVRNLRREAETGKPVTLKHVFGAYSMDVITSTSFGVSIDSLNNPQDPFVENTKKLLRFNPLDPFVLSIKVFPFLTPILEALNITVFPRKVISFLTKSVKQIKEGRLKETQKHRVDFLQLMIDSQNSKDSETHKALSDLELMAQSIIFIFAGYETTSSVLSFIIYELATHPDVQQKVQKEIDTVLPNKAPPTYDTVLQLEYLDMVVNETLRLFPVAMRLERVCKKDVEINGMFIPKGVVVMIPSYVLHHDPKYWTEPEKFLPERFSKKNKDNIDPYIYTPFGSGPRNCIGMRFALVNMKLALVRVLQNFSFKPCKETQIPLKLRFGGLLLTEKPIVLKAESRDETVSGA

Turning to `CCOP(=S)(OCC)Oc1ccc2c(C)c(Cl)c(=O)oc2c1`, the call (with CYP2C8 (gene 1558); in assay [2]; in [3]; in assay [4]; in assay [5]; with CYP3A5 (gene 1577)) was inactive. Further, the call in assay [9], in [11] and in [12] was inactive. In addition, the AC50 with CYP2E1 (gene 1571) was 31.6 µM (active); with CYP4A11 (gene 1579), 50 µM (active); in assay [1], 80.3 µM (active); in assay [6] it was 24.6 µM (active); in [7] it was 50 µM (active); in assay [8], 15.5 µM (active). Further, the AC50 in assay [10] is 50 µM (active).

Regarding `CCNc1nc(Cl)nc(NC(C)(C)C#N)n1`, the compound was called inactive (in the assay with CYP2C8 (gene 1558); in [1]; in assay [2]; in [3]; in the assay with CYP3A5 (gene 1577); in [6]). The compound was classed as inactive in assay [7], in assay [8], in assay [9], in assay [10], in assay [11] and in assay [12]. The AC50 was 13.2 µM (active) with CYP2E1 (gene 1571), 39.9 µM (active) in the assay with CYP4A11 (gene 1579), 4.42 µM (active) in [13] and 1.77 µM (active) in [5].

Regarding `CN(C)C(=O)Nc1cccc(C(F)(F)F)c1`, the AC50 was 12.1 µM (active) in the assay with CYP2C8 (gene 1558), 50 µM (active) in the assay with CYP2E1 (gene 1571), 10.4 µM (active) in assay [13] and 7.66 µM (active) in [5]. Also, the compound was called inactive (with CYP2C9 (gene 1559); in the assay with CYP4A11 (gene 1579); in [1]; in [2]; in assay [3]; with CYP3A5 (gene 1577)). Also, the call in assay [6], in assay [7], in assay [8], in assay [9], in assay [10] and in assay [11] was inactive. Besides, the result in [12] was inactive.

Turning to `C#CCC1=C(C)C(OC(=O)C2C(C=C(C)C)C2(C)C)CC1=O` (stereo unspecified), the compound was classed as inactive (in the assay with CYP2C8 (gene 1558); in the assay with CYP2C9 (gene 1559); in [13]; in assay [1]; in [5]; in the assay with CYP3A5 (gene 1577)). Moreover, the compound was called inactive in [8], in assay [9], in [10], in assay [11] and in [12]. Further, the AC50 is 73.3 µM (active) with CYP2E1 (gene 1571); 49.8 µM (active) with CYP4A11 (gene 1579); 11.1 µM (active) in assay [2]; 49.8 µM (active) in assay [3]; 49.8 µM (active) in assay [6]; 81.5 µM (active) in [7].
